# In PubChem BioAssay (Tox21):
# Results filed as inconclusive are left out. Entries that show only a call come without a potency. Calls of active or inactive are those of the source.
# Molecular target: Estrogen receptor beta (Homo sapiens) (UniProt Q92731)
# Assay: qHTS assay to identify small molecule agonists of the estrogen receptor beta (ER-beta) signaling pathway (AID 1259377; active = well fitted activation curve with a large enough effect in the signal ratio in the repeat runs, not every such curve was filed as active; the % refers to the signal ratio)
# Conditions: ER-beta-UAS-bla HEK293T, beta-lactamase FRET ratio, 16 h; series mostly up to 92.4 µM
# Outline: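 ER-beta-UAS-bla HEK293T cells in medium with 2% charcoal-stripped FBS were exposed to compounds for 16 h at 37C. Beta-lactamase reporter activity was read as fluorescence after 2 h with LiveBLAzer B/G FRET substrate at room temperature.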
# Chain of Estrogen receptor beta (Homo sapiens) (Q92731 whole entry, looked up): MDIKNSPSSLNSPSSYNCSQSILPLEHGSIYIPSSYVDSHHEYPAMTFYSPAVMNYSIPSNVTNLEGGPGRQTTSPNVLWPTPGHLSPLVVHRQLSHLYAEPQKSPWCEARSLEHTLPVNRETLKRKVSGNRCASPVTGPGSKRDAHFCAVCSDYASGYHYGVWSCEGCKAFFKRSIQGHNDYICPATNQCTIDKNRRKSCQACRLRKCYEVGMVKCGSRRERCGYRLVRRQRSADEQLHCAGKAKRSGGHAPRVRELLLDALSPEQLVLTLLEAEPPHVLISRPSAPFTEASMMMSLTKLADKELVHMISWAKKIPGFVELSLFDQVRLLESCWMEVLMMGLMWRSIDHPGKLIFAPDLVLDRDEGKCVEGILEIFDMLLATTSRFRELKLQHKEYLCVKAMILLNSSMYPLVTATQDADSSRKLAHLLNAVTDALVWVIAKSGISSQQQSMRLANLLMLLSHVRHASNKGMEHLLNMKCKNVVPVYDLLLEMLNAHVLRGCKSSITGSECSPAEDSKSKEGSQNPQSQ
Compound,Potency,activation
C[N+]1(C)CCC(=C(c2ccccc2)c2ccccc2)CC1,inactive,–
CC[C@@H]([C@H](C)O)n1ncn(-c2ccc(N3CCN(c4ccc(OC[C@@H]5CO[C@@](Cn6cncn6)(c6ccc(F)cc6F)C5)cc4)CC3)cc2)c1=O,inactive,–
CCCCCC=CCC=CCCCCCCCC(=O)OCC,inactive,–
CN1Cc2cc(C(=O)N3CCC(C4CCNCC4)CC3)ccc2N[C@@H](CC(=O)O)C1=O,inactive,–
Cc1cc(S(=O)(=O)O)ccc1N=Nc1c(O)ccc2ccccc12,inactive,–
Cc1ccccc1N1C(=O)c2cc(S(N)(=O)=O)c(Cl)cc2NC1C (stereo not drawn),inactive,–
CCCCC(CC)C(=O)OCCOCCOCCOCCOC(=O)C(CC)CCCC (stereo not drawn),inactive,–
CC[C@H](NC(=O)c1cc(F)ccc1NS(=O)(=O)c1cccc2cccnc12)c1ccccc1,inactive,–
CC(C)(C)CC(C)(C)c1ccc(OCCO)cc1,inactive,–
CN1CCN(c2c(F)cc3c(=O)c(C(=O)O)cn4c3c2OCN4C)CC1,–,-0.625% [at 19 µM] (inactive)
C=CC(=O)NCOCC(C)C,inactive,–
C1COCO1,inactive,–
c1cnc2c(n1)CCCC2,inactive,–
O=C(CCCCCCCCC#CI)Oc1ccccc1,inactive,–
CO[C@@]12[C@H](COC(N)=O)C3=C(C(=O)C(C)=C(N)C3=O)N1C[C@@H]1N[C@@H]12,inactive,–
CCCCCCCCCOC(C)=O,inactive,–
O=C(O)c1cccc(O)c1,inactive,–
CC(CCO)CCc1ccccc1 (stereo not drawn),inactive,–
Oc1cc(O)c(Cl)cc1Cl,inactive,–
CCCCC(CC)COC(=O)COc1ccc(Cl)cc1C (stereo not drawn),inactive,–

Compound,Potency,activation
CC(=O)N(c1onc(C)c1C)S(=O)(=O)c1ccc(N)cc1,inactive,–
CC1(C)C(=O)N(Br)C(=O)N1Cl,inactive,–
O=C(/C=C/c1ccccc1)OCCCc1ccccc1,inactive,–
CCCOC(=O)c1ccc(C(=O)OCCC)nc1,inactive,–
Cc1ccc(/C=N/n2c(-c3ccccc3)csc2=S)cc1,inactive,–
CC1(C)O[C@@H]2C[C@H]3[C@@H]4CCC5=CC(=O)C=C[C@]5(C)[C@H]4[C@@H](O)C[C@]3(C)[C@]2(C(=O)CO)O1,inactive,–
O=C(Nc1ccccc1)Nc1ccccc1,inactive,–
O=C1NCCN1,inactive,–
CCCC(=O)O[C@]1(C(=O)COC(=O)CC)CC[C@H]2[C@@H]3CCC4=CC(=O)CC[C@]4(C)[C@H]3[C@@H](O)C[C@@]21C,–,6.24% [at 19 µM] (inactive)
O=C(O)c1ccc(CO)o1,inactive,–
CCCCN(CCCC)CCCOC(=O)c1ccc(N)cc1,inactive,–
CCOC(=O)c1ccccc1C,inactive,–
CCCCCCOC(=O)C(C)C,inactive,–
CC1=C(C=O)C(C)(C)CCC1,inactive,–
CC(=O)OCC(=O)[C@@]12OC(C)(C)O[C@@H]1C[C@H]1[C@@H]3C[C@H](F)C4=CC(=O)C=C[C@]4(C)[C@@]3(F)[C@@H](O)C[C@@]12C,inactive,–
CC1CC(O)CC(C)(C)C1 (stereo not drawn),inactive,–
CN1CCCN=C1/C=C/c1cccs1,inactive,–
Cc1cc(OI)c(C(C)C)cc1-c1cc(C(C)C)c(OI)cc1C,inactive,–
NCC1CCCC(CN)C1 (stereo not drawn),inactive,–

# Molecular target: Estrogen receptor beta (Homo sapiens) (UniProt Q92731)
# Assay: qHTS assay to identify small molecule antagonists of the estrogen receptor beta (ER-beta) signaling pathway (AID 1259378; active = well fitted inhibition curve with a large enough effect in the signal ratio in the repeat runs, not every such curve was filed as active; the % refers to the signal ratio; also: potency is read from the fitted curve at half-maximal effect)
# Conditions: ER-beta-UAS-bla HEK293T, beta-lactamase FRET ratio, 16 h; series mostly up to 92.4 µM
# Outline: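 ER-beta-UAS-bla HEK293T (GripTite) cells in 2% charcoal-stripped FBS medium were preincubated 6 hr at 37C, dosed with compound, then stimulated with 1 nM E2 (final) for 16 hr; beta-lactamase reporter read by B/G FRET fluorescence after 2 hr substrate loading.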
Compound,Potency,"activity, negative = inhibition"
C[N+]1(C)CCC(=C(c2ccccc2)c2ccccc2)CC1,inactive,–
CC[C@@H]([C@H](C)O)n1ncn(-c2ccc(N3CCN(c4ccc(OC[C@@H]5CO[C@@](Cn6cncn6)(c6ccc(F)cc6F)C5)cc4)CC3)cc2)c1=O,5.96 µM (active),–
CCCCCC=CCC=CCCCCCCCC(=O)OCC,inactive,–
CN1Cc2cc(C(=O)N3CCC(C4CCNCC4)CC3)ccc2N[C@@H](CC(=O)O)C1=O,inactive,–
Cc1cc(S(=O)(=O)O)ccc1N=Nc1c(O)ccc2ccccc12,inactive,–
Cc1ccccc1N1C(=O)c2cc(S(N)(=O)=O)c(Cl)cc2NC1C (stereo not drawn),inactive,–
CCCCC(CC)C(=O)OCCOCCOCCOCCOC(=O)C(CC)CCCC (stereo not drawn),inactive,–
CC[C@H](NC(=O)c1cc(F)ccc1NS(=O)(=O)c1cccc2cccnc12)c1ccccc1,inactive,–
CC(C)(C)CC(C)(C)c1ccc(OCCO)cc1,43 µM (active),–
CN1CCN(c2c(F)cc3c(=O)c(C(=O)O)cn4c3c2OCN4C)CC1,–,2.63% [at 19 µM] (inactive)
C=CC(=O)NCOCC(C)C,inactive,–
C1COCO1,inactive,–
c1cnc2c(n1)CCCC2,inactive,–
O=C(CCCCCCCCC#CI)Oc1ccccc1,inactive,–
CO[C@@]12[C@H](COC(N)=O)C3=C(C(=O)C(C)=C(N)C3=O)N1C[C@@H]1N[C@@H]12,18.8 µM (active),–
CCCCCCCCCOC(C)=O,inactive,–
O=C(O)c1cccc(O)c1,inactive,–
CC(CCO)CCc1ccccc1 (stereo not drawn),inactive,–
Oc1cc(O)c(Cl)cc1Cl,inactive,–
CCCCC(CC)COC(=O)COc1ccc(Cl)cc1C (stereo not drawn),inactive,–

Compound,Potency,"activity, negative = inhibition"
CC(=O)N(c1onc(C)c1C)S(=O)(=O)c1ccc(N)cc1,inactive,–
CC1(C)C(=O)N(Br)C(=O)N1Cl,inactive,–
O=C(/C=C/c1ccccc1)OCCCc1ccccc1,inactive,–
CCCOC(=O)c1ccc(C(=O)OCCC)nc1,inactive,–
Cc1ccc(/C=N/n2c(-c3ccccc3)csc2=S)cc1,7.5 µM (active),–
CC1(C)O[C@@H]2C[C@H]3[C@@H]4CCC5=CC(=O)C=C[C@]5(C)[C@H]4[C@@H](O)C[C@]3(C)[C@]2(C(=O)CO)O1,inactive,–
O=C(Nc1ccccc1)Nc1ccccc1,inactive,–
O=C1NCCN1,inactive,–
CCCC(=O)O[C@]1(C(=O)COC(=O)CC)CC[C@H]2[C@@H]3CCC4=CC(=O)CC[C@]4(C)[C@H]3[C@@H](O)C[C@@]21C,–,1.87% [at 19 µM] (inactive)
O=C(O)c1ccc(CO)o1,inactive,–
CCCCN(CCCC)CCCOC(=O)c1ccc(N)cc1,inactive,–
CCOC(=O)c1ccccc1C,inactive,–
CCCCCCOC(=O)C(C)C,inactive,–
CC1=C(C=O)C(C)(C)CCC1,inactive,–
CC(=O)OCC(=O)[C@@]12OC(C)(C)O[C@@H]1C[C@H]1[C@@H]3C[C@H](F)C4=CC(=O)C=C[C@]4(C)[C@@]3(F)[C@@H](O)C[C@@]12C,inactive,–
CC1CC(O)CC(C)(C)C1 (stereo not drawn),inactive,–
CN1CCCN=C1/C=C/c1cccs1,inactive,–
Cc1cc(OI)c(C(C)C)cc1-c1cc(C(C)C)c(OI)cc1C,inactive,–
NCC1CCCC(CN)C1 (stereo not drawn),inactive,–
